Measured values: ChEMBL document CHEMBL3988442, “University of Dundee, Small-Polar-MMV Screening Library” (2021)
For some of these results: Entries with a potency or affinity are not part of this list.

Key:
Set-up in all cases: scale not given: direction of the effect not stated beside the values
[1] = biological target: Protein translocase subunit SecA (Escherichia coli (strain K12)) (UniProt P10408); test: Assay to Identify E. coli SecA ATPase Inhibitors; type: functional; conditions: 30 µM
[2] = biological target: T1, Ubiquitin-activating enzyme e1, putative (Leishmania donovani (strain BPK282A1)) (UniProt E9BSI1); test: Leishmania donovani Ubiquitin Activating Enzyme (LdE1); type: functional; conditions: 30 µM
T1 sequence (whole entry): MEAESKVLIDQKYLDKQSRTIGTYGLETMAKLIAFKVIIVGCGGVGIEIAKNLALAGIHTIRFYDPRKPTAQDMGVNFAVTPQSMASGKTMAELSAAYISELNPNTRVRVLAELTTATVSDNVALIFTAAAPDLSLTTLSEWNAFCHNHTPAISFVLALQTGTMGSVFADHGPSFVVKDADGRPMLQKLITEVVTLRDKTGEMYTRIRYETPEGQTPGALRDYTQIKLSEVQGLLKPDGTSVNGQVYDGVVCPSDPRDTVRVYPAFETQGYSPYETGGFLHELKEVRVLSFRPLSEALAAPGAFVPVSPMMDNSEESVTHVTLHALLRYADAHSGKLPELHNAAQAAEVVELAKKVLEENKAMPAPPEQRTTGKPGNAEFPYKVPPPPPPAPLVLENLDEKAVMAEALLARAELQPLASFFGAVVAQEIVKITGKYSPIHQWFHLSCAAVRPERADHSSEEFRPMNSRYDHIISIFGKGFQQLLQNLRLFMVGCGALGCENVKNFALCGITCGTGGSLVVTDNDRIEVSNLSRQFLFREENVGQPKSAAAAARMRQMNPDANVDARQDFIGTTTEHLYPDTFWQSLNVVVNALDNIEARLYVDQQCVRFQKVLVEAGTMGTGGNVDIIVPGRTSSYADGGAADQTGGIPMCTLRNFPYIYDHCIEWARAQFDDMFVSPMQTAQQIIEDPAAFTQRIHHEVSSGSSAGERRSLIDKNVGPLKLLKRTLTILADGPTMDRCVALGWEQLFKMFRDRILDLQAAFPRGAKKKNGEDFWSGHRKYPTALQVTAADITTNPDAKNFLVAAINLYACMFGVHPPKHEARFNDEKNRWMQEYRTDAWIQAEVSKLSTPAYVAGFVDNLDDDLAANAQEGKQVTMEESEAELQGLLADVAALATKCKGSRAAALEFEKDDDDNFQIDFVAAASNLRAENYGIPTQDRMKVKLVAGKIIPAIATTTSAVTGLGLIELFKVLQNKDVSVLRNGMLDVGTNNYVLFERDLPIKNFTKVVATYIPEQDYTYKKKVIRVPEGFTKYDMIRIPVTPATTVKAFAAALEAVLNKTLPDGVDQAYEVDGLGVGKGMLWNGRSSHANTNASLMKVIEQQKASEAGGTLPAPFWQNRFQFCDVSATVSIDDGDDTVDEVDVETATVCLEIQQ

[3] = biological target: AMP-activated protein kinase, AMPK (Homo sapiens) (UniProt P54646+O43741+P54619+Q9UGJ0+Q9Y478+Q13131+Q9UGI9); test: AMP-dependent Kinase enzyme assay. An in vitro enzyme assay that detects ADP turnover that is directly proportional to AMPK activity. This uses naive AMPK that is activated during the assay with MK-8722; type: functional; conditions: 30 µM
[4] = biological target: Sialic acid-binding Ig-like lectin 9 (Homo sapiens) (UniProt Q9Y336); test: Hs-Siglec9 ALPHAscreen SOP 20170721; conditions: 10 µM
Sequence of Sialic acid-binding Ig-like lectin 9 (Homo sapiens) (Q9Y336 whole entry): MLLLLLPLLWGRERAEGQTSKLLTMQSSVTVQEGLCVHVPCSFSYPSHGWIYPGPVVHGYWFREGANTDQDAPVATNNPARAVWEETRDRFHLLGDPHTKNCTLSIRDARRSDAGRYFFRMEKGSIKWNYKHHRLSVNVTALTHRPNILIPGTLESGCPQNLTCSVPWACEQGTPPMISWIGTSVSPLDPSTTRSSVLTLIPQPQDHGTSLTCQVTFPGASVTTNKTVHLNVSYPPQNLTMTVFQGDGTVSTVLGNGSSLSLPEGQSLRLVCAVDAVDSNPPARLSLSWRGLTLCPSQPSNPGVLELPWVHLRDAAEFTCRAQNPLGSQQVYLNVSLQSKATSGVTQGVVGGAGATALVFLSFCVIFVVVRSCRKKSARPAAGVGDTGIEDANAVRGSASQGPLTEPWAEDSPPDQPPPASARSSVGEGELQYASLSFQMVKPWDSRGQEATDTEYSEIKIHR

Trypanosoma cruzi = test: Trypanosoma cruzi phosphomannomutase and mannose-1-phosphate guanylyltransferase assay; type: functional; conditions: 10 µM
[5] = biological target: T2, Arginase-2, mitochondrial (Homo sapiens) (UniProt P78540); test: in vitro enzyme assay to detect the production of urea directly proportional to the activity of Arginase II; type: functional; conditions: 33.3 µM; also: in the data most compounds retested in dose-response had high values
T2 sequence (whole entry): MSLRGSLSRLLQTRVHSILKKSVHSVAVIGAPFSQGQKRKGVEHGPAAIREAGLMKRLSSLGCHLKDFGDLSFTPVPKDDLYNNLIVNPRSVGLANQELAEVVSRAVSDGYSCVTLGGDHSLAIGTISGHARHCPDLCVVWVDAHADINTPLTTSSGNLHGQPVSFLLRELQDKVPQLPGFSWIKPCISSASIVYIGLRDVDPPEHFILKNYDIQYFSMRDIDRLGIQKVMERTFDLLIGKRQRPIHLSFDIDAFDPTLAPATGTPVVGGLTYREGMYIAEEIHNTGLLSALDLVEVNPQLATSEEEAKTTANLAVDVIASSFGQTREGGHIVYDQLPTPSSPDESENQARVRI

[6] = biological target: T3, Proteasome subunit beta (Trypanosoma cruzi) (UniProt O96673); test: Trypanosoma cruzi proteasome chymotrypsin-like activity (TcProtChymo) assay.; also: in the data most compounds retested in dose-response had high values; type: functional; conditions: 9.37 µM
T3 sequence (whole entry): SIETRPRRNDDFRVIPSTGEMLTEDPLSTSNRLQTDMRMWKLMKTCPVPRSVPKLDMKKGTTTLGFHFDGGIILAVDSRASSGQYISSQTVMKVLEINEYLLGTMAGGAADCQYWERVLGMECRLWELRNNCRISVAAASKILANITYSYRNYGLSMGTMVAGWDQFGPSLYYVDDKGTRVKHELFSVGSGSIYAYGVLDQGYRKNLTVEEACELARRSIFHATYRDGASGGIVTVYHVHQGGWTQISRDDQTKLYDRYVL

Homo sapiens = organism: Homo sapiens; test: To identify inhibition of the IFN signalling (Jak-Stat) pathway via expression of an eGFP reporter gene under the control of an IFN-stimulated response element (ISRE) containing MxA promoter.; type: functional; conditions: 30 µM
[7] = biological target: T4, Tyrosyl-tRNA synthetase, putative (Trypanosoma cruzi (strain CL Brener)) (UniProt Q4DSP6); test: Trypanosoma cruzi tyrosyl tRNA synthetase (TcYRS) _High Tyrosine SOP; type: functional; conditions: 30 µM; also: in the data most compounds retested in dose-response had high values
T4 sequence (whole entry): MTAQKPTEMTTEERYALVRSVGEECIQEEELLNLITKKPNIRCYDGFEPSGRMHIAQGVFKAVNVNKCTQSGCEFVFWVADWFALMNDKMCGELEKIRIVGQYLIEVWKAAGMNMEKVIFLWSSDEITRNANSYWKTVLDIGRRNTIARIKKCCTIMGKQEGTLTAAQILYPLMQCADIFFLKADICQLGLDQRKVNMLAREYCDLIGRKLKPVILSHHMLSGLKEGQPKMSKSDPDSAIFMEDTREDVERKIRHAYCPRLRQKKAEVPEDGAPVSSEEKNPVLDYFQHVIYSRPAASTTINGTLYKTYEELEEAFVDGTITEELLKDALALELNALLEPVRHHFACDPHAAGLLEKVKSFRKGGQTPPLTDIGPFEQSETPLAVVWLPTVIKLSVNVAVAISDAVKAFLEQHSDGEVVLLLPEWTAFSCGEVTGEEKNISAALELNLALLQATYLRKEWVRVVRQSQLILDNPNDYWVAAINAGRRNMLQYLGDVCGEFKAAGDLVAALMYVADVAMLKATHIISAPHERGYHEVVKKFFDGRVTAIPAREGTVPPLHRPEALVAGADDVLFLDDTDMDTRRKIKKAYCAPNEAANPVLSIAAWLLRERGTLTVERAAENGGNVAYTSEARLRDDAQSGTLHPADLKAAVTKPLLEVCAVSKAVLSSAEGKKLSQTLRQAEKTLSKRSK

[8] = biological target: T4, Tyrosyl-tRNA synthetase, putative (Trypanosoma cruzi (strain CL Brener)); test: Trypanosoma cruzi tyrosyl tRNA synthetase (TcYRS) SOP; type: functional; conditions: 30 µM
[9] = biological target: Chromo domain-containing protein 1 (Saccharomyces cerevisiae (strain ATCC 204508 / S288c) (Baker's yeast)) (UniProt P32657); test: ScCHD-1 Enzyme Inhibition Assay; type: functional; conditions: 30 µM; also: in the data most compounds retested in dose-response had high values
Sequence of Chromo domain-containing protein 1 (Saccharomyces cerevisiae (strain ATCC 204508 / S288c) (Baker's yeast)) (P32657 whole entry, the tested form may be a part): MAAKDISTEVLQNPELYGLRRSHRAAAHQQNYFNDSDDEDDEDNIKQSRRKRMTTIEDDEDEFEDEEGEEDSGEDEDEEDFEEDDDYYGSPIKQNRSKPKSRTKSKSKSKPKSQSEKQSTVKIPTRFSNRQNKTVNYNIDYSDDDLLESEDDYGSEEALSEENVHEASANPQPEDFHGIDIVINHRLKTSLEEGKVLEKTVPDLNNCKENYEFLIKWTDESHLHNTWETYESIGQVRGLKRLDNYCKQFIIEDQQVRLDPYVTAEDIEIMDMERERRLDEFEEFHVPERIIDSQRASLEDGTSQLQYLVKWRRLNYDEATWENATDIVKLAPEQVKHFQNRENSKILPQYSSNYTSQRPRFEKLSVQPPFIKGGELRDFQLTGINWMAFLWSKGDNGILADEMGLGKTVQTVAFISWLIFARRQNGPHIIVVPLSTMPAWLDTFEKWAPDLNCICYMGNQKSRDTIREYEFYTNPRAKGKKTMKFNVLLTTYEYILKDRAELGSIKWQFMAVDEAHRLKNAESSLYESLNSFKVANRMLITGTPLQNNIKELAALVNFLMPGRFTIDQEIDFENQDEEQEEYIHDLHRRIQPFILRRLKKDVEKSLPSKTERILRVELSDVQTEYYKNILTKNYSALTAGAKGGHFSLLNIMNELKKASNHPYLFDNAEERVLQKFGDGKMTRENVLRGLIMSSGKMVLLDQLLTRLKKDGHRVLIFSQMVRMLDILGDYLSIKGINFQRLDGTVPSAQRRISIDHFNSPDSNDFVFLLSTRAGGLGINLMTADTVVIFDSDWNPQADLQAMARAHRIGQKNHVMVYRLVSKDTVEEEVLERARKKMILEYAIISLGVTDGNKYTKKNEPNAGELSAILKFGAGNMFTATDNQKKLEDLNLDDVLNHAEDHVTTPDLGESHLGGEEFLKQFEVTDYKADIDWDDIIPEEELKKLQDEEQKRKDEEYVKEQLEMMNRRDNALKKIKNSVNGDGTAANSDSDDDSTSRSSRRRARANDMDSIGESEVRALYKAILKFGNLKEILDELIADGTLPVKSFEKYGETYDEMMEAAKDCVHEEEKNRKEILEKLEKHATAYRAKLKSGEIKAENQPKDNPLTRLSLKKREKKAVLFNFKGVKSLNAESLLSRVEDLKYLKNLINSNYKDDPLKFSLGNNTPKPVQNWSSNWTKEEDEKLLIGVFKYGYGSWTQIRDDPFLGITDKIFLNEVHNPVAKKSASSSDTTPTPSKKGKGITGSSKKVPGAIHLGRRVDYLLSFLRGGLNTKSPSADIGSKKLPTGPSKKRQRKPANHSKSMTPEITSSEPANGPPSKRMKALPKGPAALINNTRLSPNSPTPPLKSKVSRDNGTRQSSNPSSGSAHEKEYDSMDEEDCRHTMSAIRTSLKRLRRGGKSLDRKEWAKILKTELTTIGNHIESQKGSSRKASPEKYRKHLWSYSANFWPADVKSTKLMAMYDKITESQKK

Sequence of Protein translocase subunit SecA (Escherichia coli (strain K12)) (P10408 whole entry): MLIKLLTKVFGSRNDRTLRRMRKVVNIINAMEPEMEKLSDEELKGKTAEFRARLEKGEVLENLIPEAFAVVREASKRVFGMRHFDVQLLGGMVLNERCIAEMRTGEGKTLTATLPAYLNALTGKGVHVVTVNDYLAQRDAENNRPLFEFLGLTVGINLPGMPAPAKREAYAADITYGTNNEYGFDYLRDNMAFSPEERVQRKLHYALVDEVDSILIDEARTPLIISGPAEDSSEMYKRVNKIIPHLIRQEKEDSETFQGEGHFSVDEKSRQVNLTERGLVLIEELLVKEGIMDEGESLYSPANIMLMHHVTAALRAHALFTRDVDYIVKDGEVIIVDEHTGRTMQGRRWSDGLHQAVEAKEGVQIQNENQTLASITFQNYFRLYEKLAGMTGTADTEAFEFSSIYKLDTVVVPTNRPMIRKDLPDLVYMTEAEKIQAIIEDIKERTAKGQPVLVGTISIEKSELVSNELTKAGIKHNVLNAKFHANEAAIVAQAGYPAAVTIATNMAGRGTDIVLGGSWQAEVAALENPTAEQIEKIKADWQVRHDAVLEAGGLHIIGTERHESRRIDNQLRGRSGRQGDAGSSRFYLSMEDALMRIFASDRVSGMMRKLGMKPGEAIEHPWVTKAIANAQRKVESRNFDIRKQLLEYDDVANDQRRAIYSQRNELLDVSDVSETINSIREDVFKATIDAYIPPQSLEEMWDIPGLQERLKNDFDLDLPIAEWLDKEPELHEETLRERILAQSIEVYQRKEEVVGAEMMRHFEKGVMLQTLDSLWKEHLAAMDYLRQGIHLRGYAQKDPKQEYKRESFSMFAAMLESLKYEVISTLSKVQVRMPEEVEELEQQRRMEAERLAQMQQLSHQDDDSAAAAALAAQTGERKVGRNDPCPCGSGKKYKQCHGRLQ

CCOc1ccc(Cl)cc1CNCCCn1ccnc1
Percent Effect [1]: -0.524%
Percent Effect [2]: 6.67%
Percent Effect [3]: 7.15%
Percent Effect [4]: -7.03%
Percent Effect (Trypanosoma cruzi): -5.5%
Percent Effect [5]: -9.68%
Percent Effect [6]: 19%
Percent Effect (Homo sapiens): 11%
Percent Effect [7]: -2.12%
Percent Effect [8]: 5.13%
Percent Effect [9]: -11.2%

CS(=O)(=O)Cc1ccc(CNC(=O)c2cccnc2O)cc1
Percent Effect [1]: -1.42%
Percent Effect [2]: 13.9%
Percent Effect [3]: 8.18%
Percent Effect [4]: 5.03%
Percent Effect (Trypanosoma cruzi): -5.64%
Percent Effect [5]: 1.94%
Percent Effect [6]: 22.3%
Percent Effect (Homo sapiens): 17.9%
Percent Effect [7]: 3.12%
Percent Effect [8]: 7.59%
Percent Effect [9]: -7.98%

O=C(NCCNc1ncccn1)N1CCSCC1
Percent Effect [1]: -0.808%
Percent Effect [2]: 13.5%
Percent Effect [3]: -7.4%
Percent Effect [4]: 9.38%
Percent Effect (Trypanosoma cruzi): 3.87%
Percent Effect [5]: -5.21%
Percent Effect [6]: 7.39%
Percent Effect (Homo sapiens): 11.3%
Percent Effect [7]: 5.42%
Percent Effect [8]: 16.1%
Percent Effect [9]: -9.99%

Cn1nc(COc2cccnc2)c2c1CCN(c1cnccn1)C2
Percent Effect [1]: -4.47%
Percent Effect [2]: 13.5%
Percent Effect [3]: -0.741%
Percent Effect [4]: 2.04%
Percent Effect (Trypanosoma cruzi): 0.293%
Percent Effect [5]: 14.3%
Percent Effect [6]: 26.2%
Percent Effect (Homo sapiens): 4.97%
Percent Effect [7]: 5.41%
Percent Effect [8]: 12.8%
Percent Effect [9]: -3.43%

CCCn1nc2c(cc1=O)CN(Cc1cc(C)on1)CC2
Percent Effect [1]: -5.31%
Percent Effect [2]: -2.7%
Percent Effect [3]: -46.3%
Percent Effect [4]: 0.285%
Percent Effect (Trypanosoma cruzi): -1.76%
Percent Effect [5]: 7.08%
Percent Effect [6]: 17.8%
Percent Effect (Homo sapiens): 9.88%
Percent Effect [7]: 6.93%
Percent Effect [8]: 6.1%
Percent Effect [9]: -7.36%

CC(=O)N1CCCN(C(=O)NCCc2cc(Cl)cc(Cl)c2)CC1
Percent Effect [1]: -3.3%
Percent Effect [2]: -8.86%
Percent Effect [3]: 10.6%
Percent Effect [4]: 0.0308%
Percent Effect (Trypanosoma cruzi): -2.77%
Percent Effect [5]: 7.1%
Percent Effect [6]: 1.54%
Percent Effect (Homo sapiens): 13.1%
Percent Effect [7]: 0%
Percent Effect [8]: 2.53%
Percent Effect [9]: -17.6%

O=S(=O)(NCC1CCOc2ccccc2C1)N1CCOCC1 (stereo unspecified)
Percent Effect [1]: -5.96%
Percent Effect [2]: 15.6%
Percent Effect [3]: 1.72%
Percent Effect [4]: 13.8%
Percent Effect (Trypanosoma cruzi): 3.83%
Percent Effect [5]: -1.38%
Percent Effect [6]: 11.8%
Percent Effect (Homo sapiens): 6.21%
Percent Effect [7]: 3.23%
Percent Effect [8]: 13.6%
Percent Effect [9]: 1.35%

C=C(C)COCCNC(=O)C1CCCN1C(C)=O (stereo unspecified)
Percent Effect [1]: -2.72%
Percent Effect [2]: 18.2%
Percent Effect [3]: -0.215%
Percent Effect [4]: 2.93%
Percent Effect (Trypanosoma cruzi): 7.3%
Percent Effect [5]: -1.78%
Percent Effect [6]: 5.41%
Percent Effect (Homo sapiens): 6.11%
Percent Effect [7]: 5.83%
Percent Effect [8]: 21.9%
Percent Effect [9]: -8.29%

COCCN1CCN(CCCS(=O)(=O)c2ccccc2)CC1C (stereo unspecified)
Percent Effect [1]: -1.14%
Percent Effect [2]: -5.41%
Percent Effect [3]: -5.83%
Percent Effect [4]: 0.945%
Percent Effect (Trypanosoma cruzi): 6.22%
Percent Effect [5]: 0.554%
Percent Effect [6]: 4.13%
Percent Effect (Homo sapiens): -19.8%
Percent Effect [7]: 4.95%
Percent Effect [8]: 1.22%
Percent Effect [9]: -0.0339%

COCc1ccccc1C(=O)NCCCN1CCCC1C(=O)N(C)C (stereo unspecified)
Percent Effect [1]: 0.173%
Percent Effect [2]: 8.22%
Percent Effect [3]: -7.48%
Percent Effect [4]: 6.16%
Percent Effect (Trypanosoma cruzi): 2.94%
Percent Effect [5]: -2.27%
Percent Effect [6]: 15.8%
Percent Effect (Homo sapiens): 13.9%
Percent Effect [7]: 3.23%
Percent Effect [8]: 12.5%
Percent Effect [9]: -6.47%

Cc1nn(C)c(N(C)C)c1CNCc1cccnc1-n1cncn1
Percent Effect [1]: -3.71%
Percent Effect [2]: 8.86%
Percent Effect [3]: 1.44%
Percent Effect [4]: 1.22%
Percent Effect (Trypanosoma cruzi): -4.21%
Percent Effect [5]: 3.23%
Percent Effect [6]: 12.9%
Percent Effect (Homo sapiens): -1.83%
Percent Effect [7]: 7.29%
Percent Effect [8]: 12.7%
Percent Effect [9]: -7.57%
